Eight molecules from PubChem BioAssay (Tox21) can be followed below.

Assay [1] can be described thus: qHTS RealTime-Glo MT Cell Viability Assay in HEK293 cells - 0 hour (AID 1224880). Note: top concentration of the series differs between compounds; nearly all actives have a fitted effect of over 45% in size. The method in brief:
(§1)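 600 cells/well were plated with the nonlytic NanoLuc/prosubstrate reagent, pre-incubated 5 h, then given 23 nL of compound in DMSO. Incubation at 37 C for 40 h, with luminescence from viable-cell-reduced substrate read repeatedly from 0 h.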
On the technique in general: Quantitative high-throughput screening tests each substance at several concentrations.

The nature of assay [2]: A CellTox Green Cytotoxicity Assay to monitor cytotoxicity in HEK293 cells - 32 hour (AID 1224881). Note: nearly all actives have a fitted effect of over 40% in size. The method in brief:
(§2)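 HEK293 cells, 600/well, were preincubated 5 hours and then exposed to compounds at 37 C for up to 40 hours. A cell-impermeant cyanine dye staining dead-cell DNA was read by fluorescence at 0, 8, 16, 24, 32 and 40 h time points.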

A short description of assay [3]: A CellTox Green Cytotoxicity Assay to monitor cytotoxicity in HepG2 cells - 0 hour (AID 1224882). Note: nearly all actives have a fitted effect of over 35% in size. The procedure, abridged:
(§3)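 HepG2 cells, 600/well, preincubated 5 h with CellTox Green dye, then exposed to Tox21 compounds in DMSO at 37 C for up to 40 h. Dead-cell DNA fluorescence read at the indicated time point.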

The nature of assay [4]: A CellTox Green Cytotoxicity Assay to monitor cytotoxicity in HepG2 cells - 32 hour (AID 1224883). Note: nearly all actives have a fitted effect of over 50% in size. The method in brief: as §3
A short description of assay [5]: A CellTox Green Cytotoxicity Assay to monitor cytotoxicity in HEK293 cells - 8 hour (AID 1224884). Note: nearly all actives have a fitted effect of over 35% in size. The method in brief: as §2
A short description of assay [6]: qHTS RealTime-Glo MT Cell Viability Assay in HepG2 cells - 16 hour (AID 1224885). Note: nearly all actives have a fitted effect of over 50% in size. The method in brief: (§4)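 Cell number in HepG2 cultures estimated from NanoLuc luminescence generated by metabolic reduction of a prosubstrate by living cells. The homogeneous, nonlytic format allowed repeated reads at 0, 8, 16, 24, 32 and 40 h of compound exposure.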
A short description of assay [7]: qHTS RealTime-Glo MT Cell Viability Assay in HEK293 cells - 24 hour (AID 1224886). Note: top concentration of the series differs between compounds; nearly all actives have a fitted effect of over 50% in size. The procedure, abridged:
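Homogeneous bioluminescent viability format in HEK293 cells (600 cells/well). Following 5 h at 37 C/5% CO2, 23 nL compound was pintooled; the signal was measured repeatedly during 40 h incubation.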

A short description of assay [8]: qHTS RealTime-Glo MT Cell Viability Assay in HEK293 cells - 8 hour (AID 1224887). Note: top concentration of the series differs between compounds; nearly all actives have a fitted effect of over 50% in size. The procedure, abridged: as §1
Assay [9] in a line: A CellTox Green Cytotoxicity Assay to monitor cytotoxicity in HEK293 cells - 16 hour (AID 1224888). Note: nearly all actives have a fitted effect of over 35% in size. The method in brief:
as §2

Assay [10] can be described thus: qHTS RealTime-Glo MT Cell Viability Assay in HepG2 cells - 0 hour (AID 1224889). Note: nearly all actives have a fitted effect of over 50% in size. The procedure, abridged: as §4
A short description of assay [11]: A CellTox Green Cytotoxicity Assay to monitor cytotoxicity in HepG2 cells - 8 hour (AID 1224890). Note: nearly all actives have a fitted effect of over 45% in size. The method in brief: as §3
Assay [12] is described as follows: qHTS assay to identify small molecule antagonists of the estrogen receptor alpha (ER-alpha) signaling pathway using the BG1 cell line in the presence of 0.1 nM 17-beta-estradiol - cell viability counter screen (AID 1259241). Note: nearly all actives have a fitted effect of over 40% in size. The method in brief:
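CellTiter-Fluor read (30 min, 37C) on ER-alpha/ERE-luc VM7Luc4E2 cells; 22 hr compound treatment; agonist 0.1 nM E2 final; same-well multiplex.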

Assay [13] is described as follows: qHTS assay to identify small molecule antagonists of the androgen receptor (AR) signaling pathway using the MDA cell line in the presence of 0.5 nM R1881 - cell viability counter screen (AID 1259242). Note: nearly all actives have a fitted effect of over 45% in size. The procedure, abridged: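 MDA-kb2 cells (MMTV-luciferase, AR/GR responsive) were treated with compounds plus 0.5 nM R1881 (final) for 16 hr at 37C, 0% CO2. Viability was then read in the same wells as live-cell protease fluorescence (CellTiter-Fluor, 30 min).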

Assay [14] deals with Estrogen receptor (Homo sapiens) (UniProt P03372). Put plainly: qHTS assay to identify small molecule antagonists of the estrogen receptor alpha (ER-alpha) signaling pathway using the BG1 cell line in the presence of 0.1 nM 17-beta-estradiol (AID 1259244). Note: nearly all actives have a fitted effect of over 50% in size. The method in brief:
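VM7Luc4E2 cells (endogenous full-length ER-alpha, 4×ERE-luciferase), kept 5 days in phenol red-free, charcoal-stripped FBS medium; 4,000 cells/well. Compounds added with 0.1 nM (final) 17beta-estradiol, 22 hr at 37C; luminescence read with ONE-Glo after 30 min.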

Assay [15] in a line: qHTS assay to identify small molecule agonists of the sonic hedgehog signaling (Shh) pathway - cell viability counter screen (AID 1259366). Note: nearly all actives have a fitted effect of over 50% in size. The method in brief:
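Fluorescence from CellTiter-Fluor reports live cells in this counter screen. NIH/3T3-derived Gli1-Luc reporter cells receive test compounds for 24hr at 37C; reagent goes in at 23hr.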

Assay [16] has as its target Androgen receptor (Homo sapiens) (UniProt P10275). As to the kind of experiment: qHTS assay to identify small molecule antagonists of the androgen receptor (AR) signaling pathway using the MDA cell line in the presence of 0.5 nM R1881 (AID 1259243). Note: nearly all actives have a fitted effect of over 50% in size. The method in brief: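 MDA-kb2 cells (MMTV-luciferase, responsive to AR and GR) at 3,000/well, rested 5 h at 37C, 0% CO2, then given compounds plus 0.5 nM R1881 (final) for 16 hr. Luciferase read with ONE-Glo after 30 min at room temperature.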

The nature of assay [17]: qHTS assay to identify small molecule phospholipidosis (PLD) inducers (AID 1259344; active = well fitted curve in the direction sought with a large enough effect; an effect the other way counts as inactive or inconclusive). The procedure, abridged: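 Phospholipidosis is scored by imaging LipidTOX-stained pits in HepG2 cells exposed to compound for 24 h at 37 C; pit counts and integrated intensities per well and per cell serve as outputs.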
Assay [18] is described as follows: qHTS assay to identify small molecule HDAC inhibitors (AID 1259364). Note: top concentration of the series differs between compounds; nearly all actives have a fitted effect of over 45% in size. The procedure, abridged: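 Wild-type HCT-116 cells, plated overnight at 37 C, exposed to compounds 2 hr at 37 C; luminogenic HDAC-Glo substrate then added 30 min at room temperature. Luminescence reports relative endogenous class I/II HDAC activity.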
Assay [19] is described as follows: qHTS assay to identify small molecule HDAC inhibitors - cell viability counter screen (AID 1259365). The method in brief: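 To flag cytotoxic hits, 1,500 wild-type HCT-116 cells per well, plated the day before, receive test compounds for 2hr at 37 C before CellTiter-Glo reagent and a luminescence read.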
Assay [20] is described as follows: qHTS assay to identify small molecule antagonists of the sonic hedgehog signaling (Shh) pathway - cell viability counter screen (AID 1259367). Note: nearly all actives have a fitted effect of over 55% in size. Note: potency is the fitted concentration of half-maximal effect. The method in brief: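 Cells: 3T3 Gli1-Luc, 2,000/well, 4 hr pre-incubation. Compounds in DMSO, then conditioned medium. Incubation 24 hr, 37C, 5% CO2. CellTiter-Fluor at 23 hr, 1 hr, fluorescence.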

Records with an inconclusive call do not appear. The source holds several records for some structures; these can differ, active in one and inactive in another. Calls of active or inactive are those of the source. Unless noted, calls come from the whole dose curve; as a rule, active = well fitted curve in the direction sought with a large enough effect in the repeat runs; inconclusive = weak or mixed curves; inactive = no such curve, though single readings can be large; an effect the other way counts as inactive or inconclusive.

Sequence of Estrogen receptor (Homo sapiens) (P03372 whole entry, looked up): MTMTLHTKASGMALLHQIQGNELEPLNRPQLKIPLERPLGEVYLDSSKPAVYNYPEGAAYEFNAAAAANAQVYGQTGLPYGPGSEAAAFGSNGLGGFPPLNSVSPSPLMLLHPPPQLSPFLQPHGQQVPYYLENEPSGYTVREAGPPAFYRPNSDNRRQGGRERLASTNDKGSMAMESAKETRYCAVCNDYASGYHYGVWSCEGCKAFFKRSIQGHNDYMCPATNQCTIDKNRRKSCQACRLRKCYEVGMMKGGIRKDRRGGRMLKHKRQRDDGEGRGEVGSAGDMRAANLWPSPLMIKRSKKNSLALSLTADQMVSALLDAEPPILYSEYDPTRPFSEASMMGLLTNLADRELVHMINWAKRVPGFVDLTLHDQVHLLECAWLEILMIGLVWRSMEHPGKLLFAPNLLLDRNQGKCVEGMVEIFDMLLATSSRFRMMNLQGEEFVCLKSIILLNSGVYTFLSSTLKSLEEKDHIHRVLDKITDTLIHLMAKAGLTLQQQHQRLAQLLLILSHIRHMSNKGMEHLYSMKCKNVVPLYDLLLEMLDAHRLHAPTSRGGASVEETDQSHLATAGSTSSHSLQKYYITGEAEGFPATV
Sequence of Androgen receptor (Homo sapiens) (P10275 whole entry, looked up): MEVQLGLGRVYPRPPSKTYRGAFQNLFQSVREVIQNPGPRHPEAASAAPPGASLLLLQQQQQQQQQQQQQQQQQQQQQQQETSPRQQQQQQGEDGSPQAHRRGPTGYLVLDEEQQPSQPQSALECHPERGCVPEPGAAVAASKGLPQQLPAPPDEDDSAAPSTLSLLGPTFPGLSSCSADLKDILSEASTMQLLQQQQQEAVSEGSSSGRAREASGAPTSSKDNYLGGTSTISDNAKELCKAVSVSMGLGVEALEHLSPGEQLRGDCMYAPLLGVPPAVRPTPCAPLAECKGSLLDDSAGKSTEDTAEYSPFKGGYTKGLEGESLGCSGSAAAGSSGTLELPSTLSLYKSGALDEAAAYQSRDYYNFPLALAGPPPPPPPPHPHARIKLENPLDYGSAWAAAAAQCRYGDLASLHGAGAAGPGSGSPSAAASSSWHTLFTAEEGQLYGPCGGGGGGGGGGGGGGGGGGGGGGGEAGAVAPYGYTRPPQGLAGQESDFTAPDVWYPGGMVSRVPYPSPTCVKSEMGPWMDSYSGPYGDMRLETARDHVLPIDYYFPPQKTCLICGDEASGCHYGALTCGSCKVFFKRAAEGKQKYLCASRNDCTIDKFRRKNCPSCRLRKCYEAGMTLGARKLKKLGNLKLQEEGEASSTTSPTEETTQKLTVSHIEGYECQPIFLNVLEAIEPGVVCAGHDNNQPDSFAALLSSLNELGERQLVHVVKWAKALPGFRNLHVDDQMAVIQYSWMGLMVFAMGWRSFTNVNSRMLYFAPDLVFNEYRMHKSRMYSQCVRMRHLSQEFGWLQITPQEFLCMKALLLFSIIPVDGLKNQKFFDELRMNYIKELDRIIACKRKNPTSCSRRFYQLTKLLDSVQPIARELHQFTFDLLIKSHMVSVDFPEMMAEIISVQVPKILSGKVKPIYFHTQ

Regarding `C(COCC1CO1)OCC1CO1` (configuration not stated), the result in assay [1], in assay [3], in assay [10] and in assay [12] was inactive. For the same molecule, the Potency entry in assay [2], in assay [4], in [5], in assay [6], in [7] and in assay [8] was “inactive” throughout. The Potency result in assay [9], in assay [11], in assay [13], in assay [14] and in assay [15] was “inactive” throughout.

For `CCOC(=O)CC(SP(=S)(OC)OC)C(=O)OCC` (configuration not stated), the call in assay [1], in assay [3], in [10] and in assay [19] was inactive. Also, the Potency entry in assay [2], in assay [4], in [5], in assay [6], in assay [7] and in [8] was “inactive” throughout. The Potency entry in assay [9], in [11], in assay [13], in [16], in assay [14] and in assay [17] was “inactive” each time. Moreover, the Potency result in assay [18], in [15] and in assay [20] was “inactive” in each case.

Regarding `[P]#[In]`, the molecule was classed as inactive in assay [1], in assay [3], in assay [10], in assay [12] and in assay [19]. In addition, the Potency entry in assay [2], in [4], in assay [5], in assay [6], in assay [7] and in [8] was “inactive” each time. Besides, the Potency entry in assay [9], in assay [11], in assay [13], in assay [15] and in [20] was “inactive” in each case.

For the molecule `ClC(Cl)(Cl)Cl`, the outcome in [1], in assay [3], in [10], in assay [12] and in assay [19] was inactive. For the same molecule, the Potency entry in [2], in [5], in assay [6], in assay [7], in assay [8] and in assay [9] was “inactive” in each case. For the same molecule, the Potency result in assay [11], in assay [13], in assay [14], in assay [17], in assay [18] and in assay [15] was “inactive” each time. Further, in assay [20], the Potency result is “inactive”.

In the case of `CCC(=O)OC1(c2ccccc2)CCN(C)CC1`, the molecule was called inactive in [1], in assay [3], in assay [10], in [12] and in assay [19]. For the same molecule, the Potency entry in [2], in assay [4], in assay [5], in assay [6], in assay [8] and in assay [9] was “inactive” each time. The Potency entry in [11], in [13], in assay [17], in [15] and in assay [20] was “inactive” each time.

Take `C=CC1(C)OC(=O)N(c2cc(Cl)cc(Cl)c2)C1=O` (configuration not stated): the outcome in assay [1], in [3], in [10] and in assay [19] was inactive. Besides, the Potency result in assay [2], in [4], in assay [5], in assay [6], in [8] and in assay [9] was “inactive” in each case. The Potency result in assay [11], in assay [13], in [14], in assay [18] and in assay [15] was “inactive” in each case. The Potency in assay [20] is 54.2 µM (active) and inactive.

Take `CCN1CCCC1CNC(=O)C(O)(c1ccccc1)c1ccccc1` (configuration not stated): the outcome in assay [1], in [3], in [10], in assay [12] and in assay [19] was inactive. For the same molecule, the Potency entry in [2], in assay [4], in [5], in assay [6], in assay [8] and in assay [9] was “inactive” throughout. Moreover, the Potency result in [11], in assay [13], in assay [18], in assay [15] and in assay [20] was “inactive” throughout.

Consider `CCC1(c2ccccc2)CCC(=O)NC1=O` (configuration not stated), for which the molecule was called inactive in assay [1], in assay [3], in [10] and in assay [12]. For the same molecule, the Potency result in assay [2], in assay [4], in [5], in assay [6], in assay [8] and in assay [9] was “inactive” throughout. Also, the Potency entry in [11], in [13], in assay [16], in assay [17], in [15] and in assay [20] was “inactive” throughout.
